{"source": "PubChem BioAssay (NCATS)", "note": "The source made the active and inactive calls. Calls come from the whole dose curve."}
{"target": "Tumor susceptibility gene 101 protein (Homo sapiens) (UniProt Q99816)", "sequence (Q99816 whole entry, looked up, the tested form may be a part)": "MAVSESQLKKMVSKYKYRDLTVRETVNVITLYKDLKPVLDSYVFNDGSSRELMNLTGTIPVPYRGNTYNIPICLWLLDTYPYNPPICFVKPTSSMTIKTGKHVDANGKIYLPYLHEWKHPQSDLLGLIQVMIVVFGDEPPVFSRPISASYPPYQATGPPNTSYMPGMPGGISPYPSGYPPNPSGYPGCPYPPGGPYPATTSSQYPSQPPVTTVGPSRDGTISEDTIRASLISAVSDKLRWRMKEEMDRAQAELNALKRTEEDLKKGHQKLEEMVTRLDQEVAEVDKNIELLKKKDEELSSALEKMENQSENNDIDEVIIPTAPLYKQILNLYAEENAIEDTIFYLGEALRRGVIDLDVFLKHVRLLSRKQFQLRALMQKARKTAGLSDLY", "assay": "qHTS Validation Assay for Iinhibitors of HIV-1 Budding by Blocking the Interaction of PTAP/TSG101 (AID 485342); note: 0% is about no effect", "settings": "TSG101-PTAP binding, fluorescence polarization, 4-point titration; series mostly up to 115 µM; fluorescence change: at the top concentration", "procedure,_shortened": "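FP read-out: FITC-PTAP peptide, 50 nM final, binding Tsg101 binding domain, 10 uM final; 20 min r.t.; 10 mM HEPES pH 7.5, 0.15 M NaCl, 0.01% Tween 20, 3 mM EDTA, 0.1 mM TCEP.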"}
{"smiles": "CCCCCCCC/C=C\\CCCCCCCC(=O)NCCc1ccc(O)c(O)c1", "fluorescence change": "-27.4% (inactive)"}
{"smiles": "COc1ccc(NC(=O)c2ccc(-c3ccc(-c4noc(C)n4)cc3C)cc2)cc1N1CCN(C)CC1", "fluorescence change": "-3.04% (inactive)"}
{"smiles": "CCCC(=O)NCCc1c2n(c3ccc(OC)cc13)CCCc1ccccc1-2", "fluorescence change": "-10.5% (inactive)"}
{"smiles": "CC(C)NC[C@H](O)COc1ccc(CC(N)=O)cc1", "fluorescence change": "3.51% (inactive)"}
{"smiles": "COc1cc([C@@H]2c3cc4c(cc3[C@H](O)C3COC(=O)[C@@H]32)OCO4)cc(OC)c1OC", "note": "(stereo partly drawn)", "fluorescence change": "-2.15% (inactive)"}
{"smiles": "COC(=O)[C@H](NC(=O)c1cc(-c2ccccc2)nc2ccccc12)c1ccccc1", "fluorescence change": "-10.3% (inactive)"}
{"smiles": "NC(N)=NC(N)=Nc1ccccc1", "fluorescence change": "-1.08% (inactive)"}
{"smiles": "COc1cc(/C=C(\\C#N)C(=O)Nc2nnc(C(F)(F)F)s2)ccc1OCc1ccc(C(F)(F)F)cc1C(F)(F)F", "fluorescence change": "-11.8% (inactive)"}
{"smiles": "O=c1oc(Cl)c(Cl)c2ccccc12", "fluorescence change": "6.14% (inactive)"}
{"smiles": "CC(C)(C)c1cc(/C=C(\\C#N)C(N)=S)cc(C(C)(C)C)c1O", "fluorescence change": "2.2% (inactive)"}
{"smiles": "C=C1C(=O)O[C@@H]2[C@H]3O[C@]3(C)CCC=C(C)CC[C@@H]12", "fluorescence change": "2.07% (inactive)"}
{"smiles": "Cc1cccc(C2CN(C)CCc3c2cc(O)c(O)c3Cl)c1", "note": "(stereo not drawn)", "fluorescence change": "2.07% (inactive)"}
{"smiles": "CN(C)CCCc1cc(C(=O)Nc2ccc(-c3ccncc3)cc2)ccc1O", "fluorescence change": "-0.975% (inactive)"}
{"smiles": "Oc1ccc(/C=C/c2ccc(/C=C/c3ccc(O)cc3)c(Br)c2)cc1", "fluorescence change": "-8.47% (inactive)"}
{"smiles": "N[C@@H](Cc1ccc(F)cc1)C(=O)O", "fluorescence change": "4.86% (inactive)"}
{"smiles": "CCCCCCC/C=C\\CCCCCCCCC(=O)O", "fluorescence change": "-25.9% (inactive)"}
{"smiles": "N#Cc1cc([N+](=O)[O-])c2sc(C(N)=O)[n+]([O-])c2c1", "fluorescence change": "2.41% (inactive)"}
{"smiles": "CCC1(O)CC2CN(CCc3c([nH]c4ccccc34)[C@@](C(=O)OC)(c3cc4c(cc3OC)N(C)C3[C@]45CCN4CC=C[C@@](CC)([C@@H](OC(C)=O)[C@]3(O)C(=O)OC)[C@H]45)C2)C1", "note": "(stereo partly drawn)", "fluorescence change": "7.38% (inactive)"}
